Measurements: PubChem BioAssay AID651756 (Johns Hopkins Ion Channel Center, 2012)
Potency and affinity values are given separately. Active and inactive are the calls of the source.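 The calls were made as follows: active = dose curve could be fitted and remaining uptake under 40% of control at 33.3 µM; inactive = the rest.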

Molecular target: High affinity choline transporter 1 (Homo sapiens) (UniProt Q9GZV3)
Experiment: CHT inhibitors reducing choline uptake, dose response, orthogonal assay for CHT inhibitor project, cell-based, 3H-choline uptake, radioactive, HEK293 CHT LV-AA (AID 651756)
Details: HEK293 CHT cells, scintillation; series mostly up to 33.3 µM

Chain of High affinity choline transporter 1 (Homo sapiens) (Q9GZV3 whole entry, looked up): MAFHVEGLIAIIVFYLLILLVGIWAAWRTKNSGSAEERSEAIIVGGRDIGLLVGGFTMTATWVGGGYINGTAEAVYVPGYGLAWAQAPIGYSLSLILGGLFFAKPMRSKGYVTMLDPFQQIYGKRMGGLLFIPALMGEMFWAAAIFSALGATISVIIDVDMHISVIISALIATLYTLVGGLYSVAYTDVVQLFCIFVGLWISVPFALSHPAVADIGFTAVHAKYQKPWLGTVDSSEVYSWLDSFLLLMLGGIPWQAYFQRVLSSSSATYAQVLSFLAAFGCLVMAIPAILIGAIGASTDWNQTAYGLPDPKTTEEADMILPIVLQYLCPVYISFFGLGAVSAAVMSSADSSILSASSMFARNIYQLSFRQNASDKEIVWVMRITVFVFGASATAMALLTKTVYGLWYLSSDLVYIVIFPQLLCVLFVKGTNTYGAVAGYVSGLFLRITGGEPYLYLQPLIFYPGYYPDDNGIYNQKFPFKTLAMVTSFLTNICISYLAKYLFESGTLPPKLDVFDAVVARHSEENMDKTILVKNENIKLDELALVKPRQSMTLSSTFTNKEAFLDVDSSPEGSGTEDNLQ

Structure (SMILES) | outcome
Cc1cccc(C(=O)Nc2ccc(S(=O)(=O)Nc3ccccn3)cc2)c1C | inactive
O=C(Nc1ccc(S(=O)(=O)Nc2ccccn2)cc1)c1ccc(Cc2ccccc2)cc1 | inactive
O=C(Nc1ccc(S(=O)(=O)Nc2ccccn2)cc1)c1ccc(Cl)cc1 | inactive
Cc1ccccc1C(=O)Nc1ccc(S(=O)(=O)Nc2ccccn2)cc1 | inactive
O=C1c2ccccc2C(=O)N1c1ccc(S(=O)(=O)Nc2ccccn2)cc1 | inactive
Cc1ccc(C(=O)Nc2ccc(S(=O)(=O)Nc3ccccn3)cc2)cc1 | inactive
Cc1c(C(=O)Nc2ccc(S(=O)(=O)Nc3ccccn3)cc2)cccc1[N+](=O)[O-] | inactive
CC1(c2ccccc2)CC(=O)N(c2ccc(S(=O)(=O)Nc3ccccn3)cc2)C1=O (stereo not drawn) | inactive
Cc1cc(C)c(C(=O)Nc2ccc(S(=O)(=O)N(C)c3ccccn3)cc2)c(C)c1 | inactive
Cc1ccc(C(=O)Nc2ccc(S(=O)(=O)Nc3ccccn3)cc2)c(C)c1 | inactive
O=C1c2ccc(Cl)cc2C(=O)N1c1ccc(S(=O)(=O)Nc2ccccn2)cc1 | inactive
O=C1CC2(CCCCC2)C(=O)N1c1ccc(S(=O)(=O)Nc2ccccn2)cc1 | inactive
O=C(Nc1ccc(S(=O)(=O)Nc2ccccn2)cc1)c1ccccc1-c1ccccc1 | inactive
O=C(Nc1ccc(S(=O)(=O)Nc2ccccn2)cc1)c1cccc(C(F)(F)F)c1 | inactive
O=C(Nc1ccc(S(=O)(=O)Nc2ccccn2)cc1)c1cccc(-c2ccccc2)c1 | inactive
O=C1C(c2ccccc2)C(c2ccccc2)C(=O)N1c1ccc(S(=O)(=O)Nc2ccccn2)cc1 (stereo not drawn) | inactive
O=C1c2cccc(F)c2C(=O)N1c1ccc(S(=O)(=O)Nc2ccccn2)cc1 | inactive
O=C(Nc1ccc(S(=O)(=O)Nc2ccccn2)cc1)c1cccc2ccccc12 | inactive
O=C(Nc1ccc(S(=O)(=O)Nc2ccccn2)cc1)c1ccc2c(c1)CCCC2 | inactive
Cc1ccc(C(=O)Nc2ccc(S(=O)(=O)Nc3ccccn3)cc2)c2ccccc12 | inactive
O=C(Nc1ccc(S(=O)(=O)Nc2ccccn2)cc1)c1ccc(C(F)(F)F)cc1 | inactive
O=C1CC(c2ccccc2)C(=O)N1c1ccc(S(=O)(=O)Nc2ccccn2)cc1 (stereo not drawn) | inactive
Cc1cc(F)ccc1C(=O)Nc1ccc(S(=O)(=O)Nc2ccccn2)cc1 | inactive
O=C(Nc1ccc(S(=O)(=O)Nc2ccccn2)cc1)c1cccc(Cl)c1 | inactive
COc1cc(C)ccc1C(=O)Nc1ccc(S(=O)(=O)Nc2ccccn2)cc1 | inactive
Cc1cccc(C(=O)Nc2ccc(S(=O)(=O)Nc3ccccn3)cc2)c1 | inactive
Cc1cc(C)c(C(=O)Nc2ccc(S(=O)(=O)Nc3ccccc3)cc2)c(C)c1 | inactive
O=C1c2cccc(Cl)c2C(=O)N1c1ccc(S(=O)(=O)Nc2ccccn2)cc1 | inactive
